Hits are enriched below; roughly 3.5% of the tested compounds scored in any of these assays.
TEAD-YAP inh: TEAD-YAP interaction inhibition; HEK-TIYL cells, TEAD-Gal4/YAP UAS-luciferase luminescence; inhibition, % at 9.12 µM; 640,000 compounds, 1.4% hits; in the data active = inhibition above about 32%
GPR151 ag: activates the human receptor GPR151; Q8TDV0; PathHunter beta-arrestin GPR151 cells, luminescence; activation, % at 11.2 µM; 650,000 compounds, 1% hits; in the data active = activation above about 4.9%
MITF inh: human MITF inhibition, primary screen | 650,000 compounds, 0.91% hits | AID 1259374 | inhibition, % at 2.6 µM | AlphaScreen MITF homodimerization, bead proximity signal | O75030; in the data active = inhibition above about 50%
Target sequence (O75030 whole entry, looked up): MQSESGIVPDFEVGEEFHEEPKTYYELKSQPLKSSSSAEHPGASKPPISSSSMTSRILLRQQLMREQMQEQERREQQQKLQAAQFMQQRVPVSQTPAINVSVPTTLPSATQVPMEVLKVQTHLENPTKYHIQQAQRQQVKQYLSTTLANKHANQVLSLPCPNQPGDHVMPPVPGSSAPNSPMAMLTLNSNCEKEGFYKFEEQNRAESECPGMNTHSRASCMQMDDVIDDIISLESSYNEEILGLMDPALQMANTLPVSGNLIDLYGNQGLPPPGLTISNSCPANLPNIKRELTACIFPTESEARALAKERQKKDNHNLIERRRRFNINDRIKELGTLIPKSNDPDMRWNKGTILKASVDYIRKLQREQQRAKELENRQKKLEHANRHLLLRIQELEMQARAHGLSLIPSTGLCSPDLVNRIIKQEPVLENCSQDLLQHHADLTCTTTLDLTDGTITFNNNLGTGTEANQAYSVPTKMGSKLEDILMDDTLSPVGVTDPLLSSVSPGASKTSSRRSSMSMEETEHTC
FBW7 activator: activators of human E3 ligase FBW7 | Q969H0 | AlphaScreen FBW7–phospho-cyclin E peptide binding, activator screen | normalized activity (activation), % at 26.1 µM | 650,000 compounds, 0.13% hits | AID 1259310; in the data active = normalized activity above about 1.9%;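 also: purified mutant Fbw7 with reduced substrate affinity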
MITF confirm: confirmation of human MITF inhibitors. shares compounds with MITF inh. AlphaScreen MITF homodimerization, biotin/His-MITF beads. inhibition, % at 2.6 µM. 4,700 compounds, 16% hits. AID 1259372;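 active = inhibition above a cutoff derived from the DMSO control wells, cut at about 28% in these data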;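 also: inhibitors lower the bead chemiluminescence by keeping MITF from dimerizing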
AlphaScreen DR: AlphaScreen optical interference, dose response counter-screen; shares compounds with MITF inh; AlphaScreen optical interference counterscreen, cell-free; IC50, µM; 480 compounds, 6% hits; AID 1259373; call rule not given here
AS interf ctr: counter-screen: compounds optically interfering with AlphaScreen. inhibition, % at 2.6 µM. shares compounds with MITF inh. 4,700 compounds, 7.6% hits. LysRS AlphaScreen counterscreen, signal interference, triplicate;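 active = inhibition above a cutoff derived from the DMSO control wells, cut at about 30% in these data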
Large screens that a line does not name were inactive (follow-up assays come after a bar, where shown); ! = repeats disagree.

Nc1ccc(S(=O)(=O)NCc2ccncc2)cc1	none
NCC1OC(=O)C(Oc2ccccc2)=C1Br (stereo unspecified)	MITF inh 58.6 | MITF confirm 77.3 | AlphaScreen DR inactive | AS interf ctr inactive
CC1(C)CC(=O)C2=C(C1)OC1=C(C(=O)CC(C)(C)C1)C2c1cccs1	none
CC(C)n1cnc2c(Nc3ccc4c(c3)OCO4)nc(Nc3ccccc3)nc21	none
O=C(CNCc1cccnc1)Nc1ccc2c(c1)OCO2	MITF inh 58.6 | MITF confirm inactive | AS interf ctr inactive
CCN1CCN(CCOc2ccc3ccccc3c2Cl)CC1	MITF inh 58.4 | MITF confirm inactive | AS interf ctr inactive
Oc1ccc(-c2csc(Nc3ccc(Cl)cc3)n2)cc1O	none
CC1CCCCC1NC(=O)CNC(=S)N(Cc1cccs1)C1CCCCC1 (stereo unspecified)	none
Cc1cccc(-n2ncc3c(N4CCN(c5ccc(Cl)c(Cl)c5)CC4)ncnc32)c1	none
CC(C)(C)c1ccc(C(=O)NC(CC(=O)O)c2cccc([N+](=O)[O-])c2)cc1 (stereo unspecified)	none
O=S(=O)(c1ccccc1)N1CCN(C2CCCCCC2)CC1	MITF inh 59 | MITF confirm inactive | AS interf ctr inactive
c1ccc(CNc2nc(-c3ccccn3)nnc2-c2ccccc2)cc1	MITF inh 105.6 | MITF confirm 100.5 | AS interf ctr 100.3
O=[N+]([O-])c1ccccc1CN1CCN(C2CCCCCC2)CC1	MITF inh 74.9 | MITF confirm inactive | AS interf ctr inactive
CC(=O)Nc1ccc(Nc2ncnc3nc(Nc4ccc(N5CCOCC5)cc4)[nH]c23)cc1	none
Cc1nc(NC(=O)CSc2nc3cccnc3n2-c2ccc(F)cc2)sc1C	none
Cc1ccc[n+](-c2[nH]c(=O)sc2/C=N/NC(=O)c2ccncc2)c1	none
Cc1cc(C)cc(NC(=O)c2cc(S(=O)(=O)NCc3ccccc3)ccc2F)c1	none
Cn1c(C(=O)NCCCN2CCCC2)cc2sccc21	none
Cc1ccc(C(C)C)c(OCCNCc2ccco2)c1	MITF inh 55 | MITF confirm inactive | AS interf ctr inactive
COc1cccc(C(=O)N2CCC3(CC2)CC3C(=O)NCCCc2ccccc2)c1OC (stereo unspecified)	MITF inh 73 | MITF confirm inactive | AS interf ctr inactive
Cc1ccc2c(c1)cc(CN(Cc1ccccc1)C(=O)NCc1ccccc1)c1nnnn12	none
CCOC(=O)c1nn(-c2ccc(C(F)(F)F)cc2)c(=O)c2c(NC(=O)CC)scc12	none
CCOC(=O)c1cccc(C(=O)Nc2ccccc2C(=O)OC)n1	none
CC(=O)Nc1nc(-c2cc(Cl)ccc2Cl)cs1	none
CCOC(=O)C1=C(c2ccccc2)N=c2s/c(=C\c3cccs3)c(=O)n2C1c1c(OC)ccc2ccccc12 (stereo unspecified)	MITF inh 54.8 | MITF confirm inactive | AS interf ctr inactive
O=C(CNCc1ccccc1F)N1CCN(C(=O)CNCc2ccccc2F)CC1	MITF inh 61 | MITF confirm inactive | AS interf ctr inactive
O=[N+]([O-])c1cc(CN2CCCC2)c2cccnc2c1O	MITF inh 99.5 | MITF confirm 106.1 | AS interf ctr 100.6
COc1cc(OC)c(OC)cc1CN1CCN(Cc2cccc(Cl)c2)CC1	MITF inh 81.6 | MITF confirm inactive | AS interf ctr inactive
N#Cc1c(N)nc(SCC(N)=O)c(C#N)c1-c1ccccc1Cl	MITF inh 84.9 | MITF confirm inactive | AS interf ctr inactive
Cc1cc(C)nc(Nc2ccc([N+](=O)[O-])cc2)n1	MITF inh 69 | MITF confirm inactive | AS interf ctr inactive
CC(NC(=O)OCc1ccccc1)C(=O)NC(C)C(=O)OC(C)(C)C (stereo unspecified)	none
O=C(Cc1ccccc1)n1nc(-c2cccnc2)nc1NCc1cccs1	MITF inh 57.5 | MITF confirm inactive | AS interf ctr inactive
COc1cc(OC)c(/C=N/NC(=O)C2C3CCCCC32)cc1Br (stereo unspecified)	none
CCN(C(=O)c1ccccn1)c1nc2c(s1)CCc1oc(C)cc1-2	MITF inh 77 | MITF confirm 37 | AS interf ctr 77
Cc1cccc(OCC(=O)N(C)CCc2ccccn2)c1	MITF inh 62 | MITF confirm inactive | AS interf ctr inactive
O=C(CN(Cc1ccccc1)S(=O)(=O)c1ccc(F)cc1)Nc1cccc([N+](=O)[O-])c1	none
COc1ccc2cc3c(N)nn(C(=O)c4ccncc4)c3nc2c1	none
COc1ccc(N(C)S(=O)(=O)c2cccc3cccnc23)c(OC)c1	TEAD-YAP inh 39.0
O=c1c(Cl)c(Cl)cnn1-c1cccc(C(F)(F)F)c1	none
CCOCCCNCC(=O)N1c2ccc(C)cc2C(C)CC1(C)C (stereo unspecified)	MITF inh 56 | MITF confirm inactive | AS interf ctr inactive
CCCCNCCOCCOc1ccc(Cl)cc1	MITF inh 79.9 | MITF confirm inactive | AS interf ctr inactive
NCCCNc1c2c(nc3cc(-c4ccc(Cl)cc4)nn13)CCC2	MITF inh 54.2 | MITF confirm inactive | AS interf ctr inactive
c1ccc(-n2cnc3c(NCc4cccnc4)nc(N4CCN(c5ccccn5)CC4)nc32)cc1	none
CCC1Sc2ccccc2N(CC(=O)NCCc2ccc(OC)c(OC)c2)C1=O (stereo unspecified)	none
CCOc1ccc(NC(=O)c2cc3cc(Br)cc(OC)c3oc2=O)cc1	none
COc1ccc(CN2CCN(Cc3cccnc3)CC2)cc1	MITF inh 74 | MITF confirm inactive | AS interf ctr inactive
Clc1cccc2c1nc(-c1ccccc1)n1nnnc21	none
O=C1CCCN1C(=O)CN1CCCCC1	MITF inh 52.4 | MITF confirm inactive | AS interf ctr inactive
CC(C)[C@H]1NC(=O)[C@@H]2C[C@H](NCc3ccccc3)CN2C1=O	none
COc1ccc(-c2c(C)oc3cc(O)ccc3c2=O)cc1	none
COC1CCCN(C(=O)C2CCN(C3CCN(Cc4cccc(C)n4)CC3)CC2)C1 (stereo unspecified)	none
CCOC(=O)N1CCN(C(=O)C2CCN(Cc3cccc4ccccc34)CC2)CC1	MITF inh 50.8 | MITF confirm inactive | AS interf ctr inactive
CN(CC(=O)NCc1ccccn1)S(=O)(=O)c1ccc(F)cc1	none
O=C1C2C3CCC(O3)C2C(=O)N1c1cccc([N+](=O)[O-])c1 (stereo unspecified)	none
CCc1c(C(=O)N(C)Cc2ccccc2)c(=O)cc(C)n1Cc1cccs1	none
CCOc1cc(C(=O)NCCc2ccccc2)cc(OCC)c1OCC	none
Cc1[nH]c(=O)[nH]c1C(=O)CCCCC(=O)OCC(=O)Nc1ccccc1[N+](=O)[O-]	MITF inh 113.3 | MITF confirm 114.7 | AS interf ctr 92.8
CCOC(=O)CC(NC(=O)Cc1ccccc1)c1ccccc1Cl (stereo unspecified)	none
Cc1ccc(CSc2nnc(-c3ccncc3)n2CCCN(C)C)cc1	MITF inh 72 | MITF confirm inactive | AS interf ctr inactive
CC(C)(C)c1ccc(S(=O)(=O)N2CCc3nc4ccccc4c(C(=O)O)c3C2)cc1	MITF inh 50.6 | MITF confirm inactive | AS interf ctr inactive
COc1ccc(CN2CCN(Cc3ccc(OC)cc3OC)CC2)c(OC)c1	MITF inh 72 | MITF confirm inactive | AS interf ctr inactive
Cn1c(CN2CCN(C(=O)c3cc(=O)c4ccccc4o3)CC2)nc2ccccc21	MITF inh 86.1 | MITF confirm inactive | AS interf ctr inactive
